Structures are written as SMILES. Results filed as inconclusive are left out. Activity calls are given as the source filed them. Unless noted, the call rests on the fitted dose curve; in most records, active means well fitted curve in either direction with a large enough effect (not every such curve was filed as active); inconclusive means small, poorly fitted or top-dose-only effect, or another doubt; inactive means flat fitted curve, though single readings scatter. Where only a bound is given, the exact number is not on record here.

From PubChem BioAssay (NCATS) come the findings set out here.

The target of assay [1] is Lysosomal acid glucosylceramidase (Homo sapiens) (UniProt P04062). Nature of the assay: Glucocerebrosidase-p2 (AID 348; in the data active means potency below about 10 µM; further: potency means the concentration at half of the fitted maximal effect). The conditions noted are these: purified GBA, blue fluorogenic substrate, 40 min. The method, boiled down: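 Normal human glucocerebrosidase (0.2 nM) with blue fluorogenic substrate (80 uM final) in citrate/phosphate pH 5.9 with 10mM sodium taurocholate, 0.01% tween-20; 40 min RT, NaOH/glycine stop; fluorescence Ex 365/Em 440; AC50 from a titration from 0.6 nM upwards.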
Lysosomal acid glucosylceramidase (Homo sapiens), sequence (P04062 whole entry, looked up): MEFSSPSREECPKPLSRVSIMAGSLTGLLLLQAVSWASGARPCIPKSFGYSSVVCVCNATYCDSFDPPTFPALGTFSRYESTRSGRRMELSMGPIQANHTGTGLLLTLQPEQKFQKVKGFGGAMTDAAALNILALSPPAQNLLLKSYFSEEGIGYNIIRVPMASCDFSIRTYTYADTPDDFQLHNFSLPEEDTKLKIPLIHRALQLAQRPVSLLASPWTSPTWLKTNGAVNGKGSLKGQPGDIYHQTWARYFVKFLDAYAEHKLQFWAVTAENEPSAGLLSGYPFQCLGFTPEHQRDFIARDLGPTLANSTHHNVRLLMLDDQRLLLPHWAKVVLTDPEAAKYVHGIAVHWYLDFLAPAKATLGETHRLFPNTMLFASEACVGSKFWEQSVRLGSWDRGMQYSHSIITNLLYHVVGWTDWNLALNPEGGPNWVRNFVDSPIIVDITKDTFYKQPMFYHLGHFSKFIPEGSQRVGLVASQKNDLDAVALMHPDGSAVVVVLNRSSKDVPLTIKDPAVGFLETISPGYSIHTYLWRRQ

Assay [2] in a line: AP1 Signaling Pathway (AID 357). Further: on the % scale 0 is the no-effect control and ±100 the full control effect. Particulars: ME-180 AP-1-bla reporter, EGF-induced, beta-lactamase ratio, 5 h; at 7.69 µM (top of the series) unless noted. The method, boiled down: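 Cells are seeded overnight, exposed to compound titrations and an EC50 level of EGF for 5 hours at 37 °C, then loaded with CCF4 dye for 2.5 hours. Beta-lactamase activity under the AP-1 element is read as a blue/green ratio.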

Assay [3] in a line: NFAT Signaling Pathway (AID 444).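 Further: carbachol stimulus at about its EC50 of 1 µM final; on the % scale 0 is the no-effect control and ±100 the full control effect.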 Particulars: Jurkat NFAT-bla M1, carbachol, beta-lactamase ratio, 5 h; at 7.69 µM (top of the series) unless noted. In a few lines: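 Read-out: CCF4 FRET ratio (460 nm/530 nm) after 1 h RT dye loading, used for %activity and AC50 from titration series. Cells: Jurkat NFAT-β-lactamase/M1 line, treated with compound plus 1 uM carbachol for 5 h, 37 °C.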

The nature of assay [4]: Stat Signaling Pathway (AID 446).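 Further: ME-180 cervical cancer cells given 40 pM IL-6 alongside compound; SIE-controlled beta-lactamase reporter measured as 460/530 nm FRET emission ratio; on the % scale 0 is the no-effect control and ±100 the full control effect.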 Particulars: ME-180 (cervical carcinoma) SIE beta-lactamase reporter, IL-6 stimulated, 5 h; at 7.69 µM (top of the series) unless noted. In a few lines:
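Emission at 460 and 530 nm (excitation 405 nm) reports SIE-controlled beta-lactamase in ME-180 cells. Cells received compound with 40 pM IL-6 for 5 hrs at 37 C; data scaled between 300 pM IL-6 and 125 nM JAK-inhibitor controls.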

Assay [5] addresses Glucocorticoid receptor (Homo sapiens) (UniProt P04150). Nature of the assay: GR-EFC Redistribution (AID 451; calls by dose curve; further: potency means the concentration at half of the fitted maximal effect). The conditions noted are these: CHO-K1 GR-EFC translocation, beta-gal luminescence, 2 h. The method, boiled down: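 Translocation of GR-ED fusion to nuclear EA restores b-gal, read by luminescence after 1 h room-temperature detection. Engineered CHO-K1 biosensor cells, 1,000/well, exposed 2 h at 37 C to titrations up to 46 uM final.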

The target in assay [6] is Mitogen-activated protein kinase 10 (Mus musculus) (UniProt Q61831). Nature of the assay: JNK3 AlphaScreen Assay (AID 530).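 Further: kinase came from lysate of stimulated human HepG2 cells; signal reports phosphorylation of biotinylated GST-cJun 1-79 at Ser73 with 10 µM ATP; on the % scale 0 is the no-effect control and ±100 the full control effect.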 The conditions noted are these: JNK3 lysate, c-Jun phosphorylation; series mostly up to 57.1 µM. The method, boiled down:
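Kinase buffer: 20 mM Tris-HCl pH 7.6, 10 mM MgCl2, 1 mM DTT, 0.1 mM Na3VO4, 0.01% Tween-20; ATP 10 uM. Substrate biotin-GST-cJun(1-79), enzyme from activated HepG2 lysates. Detection by Ser73 phospho-antibody AlphaScreen.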
In general terms: Bead proximity is the source of the signal in Alpha formats.

Assay [7] concerns the target 3',5'-cyclic-AMP phosphodiesterase 4B (Homo sapiens) (UniProt Q07343). Nature of the assay: qHTS Assay for Inhibitors of PDE-IV (AID 607; active means well fitted activation curve with a large enough effect in the main read-out, with a control signal flat, not every such curve was filed as active; further: % of control where 0% means no effect). The conditions noted are these: HEK293 ACTOne CNG channel cells, membrane potential fluorescence; series mostly up to 22.9 µM. The method, boiled down: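 The readout is membrane depolarisation from a cAMP-sensing CNG channel, detected with a potential dye at ex 535/em 590. Cells were HEK293-derived (endogenous PDE-IV) at 1000 cells/well, titrated up to 22.9 uM final.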

The target in assay [8] is Cytochrome P450 3A4 (Homo sapiens) (UniProt P08684). The assay is described as follows: qHTS Assay for Inhibitors and Substrates of Cytochrome P450 3A4 (AID 884; active means well fitted curve in the direction sought with a large enough effect; an effect the other way counts as inactive or inconclusive; further: nearly all actives have a fitted effect of over 50% in size; further: potency means the concentration at half of the fitted maximal effect). The conditions noted are these: recombinant CYP3A4, Luciferin-PPXE luminescence; series mostly up to 57.1 µM. The method, boiled down:
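Luminescent readout of luciferin produced by CYP3A4 (20 nM) dealkylation of Luciferin-PPXE, 25 uM (its KM). NADPH-driven reaction ran 60 min at RT after 10 min compound preincubation; data scaled to 57 uM ketoconazole as 100% inhibition.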

Assay [9] is described as follows: qHTS Assay for Lipid Storage Modulators (AID 1519; calls by dose curve). Particulars: Drosophila S3 cells, BODIPY lipid droplet/cell ratio, laser cytometry, cells loaded with oleic acid. In a few lines:
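Cells seeded at 5,000 per well were treated with compounds over a concentration series and loaded with oleic acid (400 uM, as added). Lipid droplet fluorescence (488 nm excitation, 500-530 nm channel) was read by laser-scanning cytometry and normalized to 20 uM Triacsin C.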

The nature of assay [10]: Primary qHTS for small molecule stabilizers of the endoplasmic reticulum resident proteome: Secreted ER Calcium Modulated Protein (SERCaMP) assay (AID 1508630; active means well fitted curve in the direction sought with a large enough effect; an effect the other way counts as inactive or inconclusive; further: on the % scale 0 is the no-effect control and ±100 the full control effect). The conditions noted are these: SH-SY5Y GLuc-SERCaMP (Gaussia luciferase released on ER calcium loss) secretion, thapsigargin, luminescence; series mostly up to 38.4 µM. The method, boiled down:
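The SH-SY5Y reporter protocol was run at 3 concentrations up to 38.3 uM (primary) or 11 concentrations (follow-up): 16 h compound, 100 nM thapsigargin for 4 h, then extracellular luciferase luminescence.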
Background: qHTS replaces the single test concentration by a dilution series.

In assay [11] the target is Glucocorticoid receptor (Homo sapiens) (UniProt P04150). The assay is described as follows: GR-GFP Redistribution (AID 450;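 active means compounds whose dose series gives a full or clear partial fitted curve of increased nuclear translocation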; further: potency means the concentration at half of the fitted maximal effect). The conditions noted are these: U2OS GR-GFP nuclear translocation, laser cytometry, 2 h.
Glucocorticoid receptor (Homo sapiens), sequence (P04150 whole entry, looked up, the tested form may be a part): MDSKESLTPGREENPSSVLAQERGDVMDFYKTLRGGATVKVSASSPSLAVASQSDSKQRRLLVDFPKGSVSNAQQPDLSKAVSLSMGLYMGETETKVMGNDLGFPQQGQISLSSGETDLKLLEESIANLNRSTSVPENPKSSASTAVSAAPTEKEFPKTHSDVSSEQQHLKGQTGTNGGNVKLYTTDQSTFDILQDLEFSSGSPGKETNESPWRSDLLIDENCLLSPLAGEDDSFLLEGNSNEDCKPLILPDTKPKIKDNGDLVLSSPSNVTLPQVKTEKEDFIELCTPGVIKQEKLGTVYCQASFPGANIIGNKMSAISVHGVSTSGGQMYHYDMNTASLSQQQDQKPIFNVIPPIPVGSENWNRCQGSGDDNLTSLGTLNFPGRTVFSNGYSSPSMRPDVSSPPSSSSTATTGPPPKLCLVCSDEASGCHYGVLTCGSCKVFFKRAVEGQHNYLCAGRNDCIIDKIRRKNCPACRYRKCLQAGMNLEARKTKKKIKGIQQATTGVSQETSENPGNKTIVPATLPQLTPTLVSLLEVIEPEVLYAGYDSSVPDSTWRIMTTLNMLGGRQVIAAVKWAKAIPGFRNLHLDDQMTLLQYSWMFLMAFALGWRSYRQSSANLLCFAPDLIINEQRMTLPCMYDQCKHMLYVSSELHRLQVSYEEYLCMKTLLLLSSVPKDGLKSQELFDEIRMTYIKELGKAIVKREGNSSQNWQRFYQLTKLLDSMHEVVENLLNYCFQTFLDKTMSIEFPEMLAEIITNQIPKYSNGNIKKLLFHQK
For assay [12], the target named is Dual specificity protein kinase CLK4 (Homo sapiens) (UniProt Q9HAZ1). Nature of the assay: qHTS Assay for Inhibitors of CDC-like Kinase 4 (Kinase-Glo Assay) (AID 1770; active means well fitted curve in the direction sought with a large enough effect; an effect the other way counts as inactive or inconclusive; further: on the % scale 0 is the no-effect control and ±100 the full control effect; nearly all actives have a fitted effect of over 65% in size). Particulars: recombinant Clk4, Kinase-Glo ATP depletion luminescence; series mostly up to 66.7 µM. In a few lines: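 Inhibition was judged from remaining ATP, measured by Ultra-Glo luciferase bioluminescence after Clk4 (25 nM) had acted on RS peptide at 1 uM ATP for 4.5 hours, room temperature.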
Dual specificity protein kinase CLK4 (Homo sapiens), sequence (Q9HAZ1 whole entry, looked up): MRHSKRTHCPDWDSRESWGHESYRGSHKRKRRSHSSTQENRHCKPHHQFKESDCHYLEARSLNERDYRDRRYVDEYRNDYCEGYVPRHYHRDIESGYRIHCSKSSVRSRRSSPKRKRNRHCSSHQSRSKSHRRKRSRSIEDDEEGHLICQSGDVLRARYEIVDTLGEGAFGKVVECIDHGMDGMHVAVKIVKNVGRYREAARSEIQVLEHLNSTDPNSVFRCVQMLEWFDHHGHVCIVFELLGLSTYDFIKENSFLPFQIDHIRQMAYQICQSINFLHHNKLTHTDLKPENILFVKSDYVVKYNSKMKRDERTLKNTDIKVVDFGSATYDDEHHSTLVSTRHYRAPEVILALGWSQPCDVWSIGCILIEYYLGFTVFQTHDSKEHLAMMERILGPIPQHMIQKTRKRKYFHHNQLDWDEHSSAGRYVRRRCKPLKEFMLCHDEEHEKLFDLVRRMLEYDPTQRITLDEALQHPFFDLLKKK

Assay [13] has the same target. Nature of the assay: qHTS Assay for Inhibitors of CDC-like Kinase 4 (ADP-Glo Assay) (AID 1771; active means well fitted curve in the direction sought with a large enough effect; an effect the other way counts as inactive or inconclusive; further: on the % scale 0 is the no-effect control and ±100 the full control effect; nearly all actives have a fitted effect of over 70% in size). The conditions noted are these: recombinant CLK4, ADP-Glo luminescence; series mostly up to 80 µM. The method, boiled down: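 25 nM Clk4, 100 uM RS peptide, 1 uM ATP (final); 2 mM MgCl2, 0.5 mM EGTA, 2.5 mM DTT, 0.01% Triton X-100; 1 hr RT. ADP-Glo readout: ATP depletion 45 min, conversion/luciferase 30 min, luminescence.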

The target is the same in assay [14]. The assay is described as follows: qHTS Assay for Inhibitors of CDC-like Kinase 4 (ADP-FP Assay) (AID 1795; active means well fitted curve in the direction sought with a large enough effect; an effect the other way counts as inactive or inconclusive;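 further: recombinant human CLK4 phosphorylating RS repeat peptide at 1 µM ATP; on the % scale 0 is the no-effect control and ±100 the full control effect; nearly all actives have a fitted effect of over 60% in size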). The conditions noted are these: Transcreener ADP fluorescence polarization; series mostly up to 50 µM. The method, boiled down: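 Inhibition of ADP formation by 6.25 nM Clk4 is measured using 1 uM ATP and 100 uM RS repeat peptide over one hour. Produced ADP displaces a fluorescent tracer from antibody, lowering polarization.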

Assay [15] concerns the target Ubiquitin carboxyl-terminal hydrolase 1 (Homo sapiens) (UniProt O94782). Nature of the assay: Inhibitors of USP1/UAF1: Pilot qHTS (AID 504865; active means well fitted curve in the direction sought with a large enough effect; an effect the other way counts as inactive or inconclusive;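 further: rhodamine fluorescence freed from ubiquitin-rhodamine substrate followed over time; top concentration of the series differs between compounds; on the % scale 0 is the no-effect control and ±100 the full control effect; nearly all actives have a fitted effect of over 35% in size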). The conditions noted are these: purified USP1/UAF1, Ub-rhodamine cleavage fluorescence; series mostly up to 54.9 µM. In a few lines: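 Kinetic fluorescence assay: 1nM USP1/UAF1, 15 min compound preincubation, then 150nM Ub-Rho; 480/540 nm.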

Assay [16] addresses Cytochrome P450 1A2 (Homo sapiens) (UniProt P05177). The assay is described as follows: p450-cyp1a2 (AID 410; calls by dose curve; further: potency means the concentration at half of the fitted maximal effect;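 on activity change, negative = inhibition: -100% = full effect of reference inhibitor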). Particulars: recombinant CYP1A2, luciferin-ME demethylation, luminescence; series mostly up to 57 µM. The method, boiled down:
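20nM CYP1A2, 100uM Luciferin-ME (=Km), 100mM KPO4; cpd 10 min RT; +NADPH regen, 60 min RT; stop/detect 20 min; luminescence. Normalized to furafylline 57 uM = full inhibition.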

In assay [17] the target is Cytochrome P450 3A4 (Homo sapiens) (UniProt P08684). The assay is described as follows: qHTS Assay for Activators of Cytochrome P450 3A4 (AID 885; active means well fitted curve in the direction sought with a large enough effect; an effect the other way counts as inactive or inconclusive; further: nearly all actives have a fitted effect of over 65% in size). Particulars: recombinant CYP3A4, Luciferin-PPXE luminescence, 60 min; series mostly up to 57.1 µM. In a few lines:
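Activators are scored by enhanced luminescence from CYP3A4 conversion of luciferin-PPXE (25uM, equal to KM) to luciferin, after 60 min at RT with an NADPH-regenerating system.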

The target of assay [18] is Cytochrome P450 2D6 (Homo sapiens) (UniProt P10635). The assay is described as follows: qHTS Assay for Inhibitors and Substrates of Cytochrome P450 2D6 (AID 891; active means well fitted curve in the direction sought with a large enough effect; an effect the other way counts as inactive or inconclusive; further: potency means the concentration at half of the fitted maximal effect; nearly all actives have a fitted effect of over 60% in size). Particulars: recombinant CYP2D6, luciferin-ME EGE luminescence; series mostly up to 57.1 µM. The method, boiled down: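 Luminescent read-out of luciferin formed by 5 nM human CYP2D6 demethylating 30 uM Luciferin-ME EGE (Km level) over 60 min at room temperature after NADPH regeneration addition. Data normalized to full inhibition by 1.43 uM quinidine.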
Cytochrome P450 2D6 (Homo sapiens), sequence (P10635 whole entry, looked up): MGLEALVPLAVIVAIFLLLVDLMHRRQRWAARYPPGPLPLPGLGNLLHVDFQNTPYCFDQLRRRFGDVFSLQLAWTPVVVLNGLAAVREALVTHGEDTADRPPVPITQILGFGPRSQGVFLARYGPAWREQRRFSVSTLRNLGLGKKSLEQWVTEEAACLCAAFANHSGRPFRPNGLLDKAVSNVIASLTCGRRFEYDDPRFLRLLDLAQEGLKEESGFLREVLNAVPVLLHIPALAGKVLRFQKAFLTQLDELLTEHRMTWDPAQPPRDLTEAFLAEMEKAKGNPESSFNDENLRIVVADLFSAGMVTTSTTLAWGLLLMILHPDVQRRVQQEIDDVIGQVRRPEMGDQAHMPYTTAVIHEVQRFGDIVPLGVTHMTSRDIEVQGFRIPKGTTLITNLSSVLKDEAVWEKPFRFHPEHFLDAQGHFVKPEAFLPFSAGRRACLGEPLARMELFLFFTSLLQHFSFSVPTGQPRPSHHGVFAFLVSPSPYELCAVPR

A short description of assay [19]: Confirmation and Secondary Assay for Modulators of Hemoglobin Beta Chain Splicing at IVS2 654 locus (AID 910; active means well fitted curve in the direction sought with a large enough effect; an effect the other way counts as inactive or inconclusive;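 further: HeLa cells stably carrying EGFP split by mutant beta-globin IVS2-654 intron; per-well total GFP intensity by laser scanning cytometry after 2-day treatment; % of control where 0% means no effect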). The conditions noted are these: HeLa EGFP-654 splicing reporter, GFP fluorescence, 48 h; series mostly up to 38.3 µM. The method, boiled down:
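Readout: per-well total peak green fluorescence (488 nm ex, 500–520 nm em) from objects 5–250 µm, reflecting correct splicing of an EGFP-654 reporter. Compounds were applied for 2 days at 37 °C to overnight-plated HeLa EGFP-654 cells; controls were DMSO and 500 nM IVS2-654 PNA.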

A short description of assay [20]: Confirmation and Secondary Assay for Modulators of Hemoglobin Beta Chain Splicing at IVS2 705 locus (AID 930; active means well fitted curve in the direction sought with a large enough effect; an effect the other way counts as inactive or inconclusive;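 further: HeLa cells stably expressing the EGFP-705 splicing reporter; GFP fluorescence per well restored by corrected splicing of the IVS2-705 intron in EGFP; % of control where 0% means no effect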). The conditions noted are these: HeLa EGFP-705 splicing reporter, GFP fluorescence, 48 h; series mostly up to 38.3 µM. The method, boiled down:
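Fluorescence gain (488 nm laser, 500-520 nm PMT) reflects restored correct splicing of a mutant IVS2-705 intron inside EGFP in stably transfected HeLa cells after 2-day compound treatment.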

3',5'-cyclic-AMP phosphodiesterase 4B (Homo sapiens), sequence (Q07343 whole entry, looked up): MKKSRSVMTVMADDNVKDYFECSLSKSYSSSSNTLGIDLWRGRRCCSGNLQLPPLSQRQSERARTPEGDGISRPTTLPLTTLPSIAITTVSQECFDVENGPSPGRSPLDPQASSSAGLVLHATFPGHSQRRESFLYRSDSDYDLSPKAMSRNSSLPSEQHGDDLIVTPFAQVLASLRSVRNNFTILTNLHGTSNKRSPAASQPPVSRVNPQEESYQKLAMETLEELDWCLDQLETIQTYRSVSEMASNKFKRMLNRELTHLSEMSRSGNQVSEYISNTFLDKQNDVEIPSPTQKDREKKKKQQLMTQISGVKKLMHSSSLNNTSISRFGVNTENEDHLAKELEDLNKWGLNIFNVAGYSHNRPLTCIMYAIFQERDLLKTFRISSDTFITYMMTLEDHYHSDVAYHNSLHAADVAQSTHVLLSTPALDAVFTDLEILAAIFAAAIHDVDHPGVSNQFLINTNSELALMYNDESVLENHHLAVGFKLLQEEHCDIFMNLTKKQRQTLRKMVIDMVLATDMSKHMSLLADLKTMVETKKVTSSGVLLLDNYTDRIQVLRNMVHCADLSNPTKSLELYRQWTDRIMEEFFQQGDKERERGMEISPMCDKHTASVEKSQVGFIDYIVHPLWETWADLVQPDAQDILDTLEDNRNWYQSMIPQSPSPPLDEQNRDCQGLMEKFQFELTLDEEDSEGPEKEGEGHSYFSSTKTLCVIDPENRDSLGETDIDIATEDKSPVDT
Cytochrome P450 3A4 (Homo sapiens), sequence (P08684 whole entry, looked up): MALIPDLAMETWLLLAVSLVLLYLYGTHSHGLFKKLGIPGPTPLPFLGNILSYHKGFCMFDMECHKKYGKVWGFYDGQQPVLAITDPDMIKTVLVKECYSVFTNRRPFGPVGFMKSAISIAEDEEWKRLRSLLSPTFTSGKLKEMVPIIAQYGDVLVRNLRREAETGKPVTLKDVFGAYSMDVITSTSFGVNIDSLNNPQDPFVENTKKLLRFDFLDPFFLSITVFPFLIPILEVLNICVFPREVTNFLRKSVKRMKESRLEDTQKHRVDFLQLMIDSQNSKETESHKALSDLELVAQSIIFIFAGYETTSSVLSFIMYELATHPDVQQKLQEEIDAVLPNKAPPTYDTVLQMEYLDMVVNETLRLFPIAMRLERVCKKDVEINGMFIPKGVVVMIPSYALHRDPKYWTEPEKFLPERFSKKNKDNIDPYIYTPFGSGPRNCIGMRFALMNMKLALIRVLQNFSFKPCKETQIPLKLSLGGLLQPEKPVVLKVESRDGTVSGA
Cytochrome P450 1A2 (Homo sapiens), sequence (P05177 whole entry, looked up): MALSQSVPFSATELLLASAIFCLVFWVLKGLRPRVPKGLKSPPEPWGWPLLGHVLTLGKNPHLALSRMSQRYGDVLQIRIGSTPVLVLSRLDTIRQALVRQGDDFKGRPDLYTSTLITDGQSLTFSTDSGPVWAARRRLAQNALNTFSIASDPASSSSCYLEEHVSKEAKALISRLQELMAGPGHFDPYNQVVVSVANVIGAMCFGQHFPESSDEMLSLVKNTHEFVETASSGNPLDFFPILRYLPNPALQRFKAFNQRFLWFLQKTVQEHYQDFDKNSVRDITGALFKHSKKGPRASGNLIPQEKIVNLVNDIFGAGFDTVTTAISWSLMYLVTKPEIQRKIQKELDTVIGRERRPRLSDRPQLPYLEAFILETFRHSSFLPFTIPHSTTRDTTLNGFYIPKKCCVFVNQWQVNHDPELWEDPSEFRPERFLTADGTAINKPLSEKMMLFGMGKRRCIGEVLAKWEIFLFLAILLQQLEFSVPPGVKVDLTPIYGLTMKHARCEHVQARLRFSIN
Ubiquitin carboxyl-terminal hydrolase 1 (Homo sapiens), sequence (O94782 whole entry, looked up): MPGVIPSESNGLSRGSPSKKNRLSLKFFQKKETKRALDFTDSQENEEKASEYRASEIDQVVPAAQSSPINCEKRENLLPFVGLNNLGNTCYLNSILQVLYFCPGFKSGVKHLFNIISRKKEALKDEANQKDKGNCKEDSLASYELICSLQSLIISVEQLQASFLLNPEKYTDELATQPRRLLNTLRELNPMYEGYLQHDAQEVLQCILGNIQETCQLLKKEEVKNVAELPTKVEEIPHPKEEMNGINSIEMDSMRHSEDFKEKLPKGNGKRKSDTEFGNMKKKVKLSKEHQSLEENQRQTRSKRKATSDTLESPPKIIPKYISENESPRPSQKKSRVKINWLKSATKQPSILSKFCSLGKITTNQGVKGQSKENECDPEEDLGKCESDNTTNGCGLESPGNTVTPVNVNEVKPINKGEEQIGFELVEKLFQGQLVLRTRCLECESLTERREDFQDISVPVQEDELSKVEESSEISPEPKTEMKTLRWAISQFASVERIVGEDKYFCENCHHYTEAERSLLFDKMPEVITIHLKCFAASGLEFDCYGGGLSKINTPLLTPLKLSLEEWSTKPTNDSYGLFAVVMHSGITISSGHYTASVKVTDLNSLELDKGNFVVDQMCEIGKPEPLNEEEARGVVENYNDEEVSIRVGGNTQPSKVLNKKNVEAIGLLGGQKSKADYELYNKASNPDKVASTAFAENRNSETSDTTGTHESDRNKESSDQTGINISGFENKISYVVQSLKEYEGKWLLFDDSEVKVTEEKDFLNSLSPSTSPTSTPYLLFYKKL

In the case of `COC(=O)N1CCC2(CC1)CCN(c1ccccc1)CC2`, the Potency in assay [1] was > 11.4 µM (inactive); in assay [5], > 46 µM (inactive). Further, the values for the activity change, negative = inhibition in assay [2], in [3] and in [9] (at 57.5 µM (top of the series)) were 8.46% (inactive), 7.28% (inactive) and 0.493% (inactive), respectively. Moreover, in [4], the activity, negative = inhibition is 7.52% (inactive). In addition, the molecule was called inactive in [6]. Also, the Potency result in assay [7], in [8] and in assay [10] was “inactive” in each case. Moreover, the max response in assay [9] (measured here: cell count channel max response) amounted to 3.31%; in [9] (measured here: lipid channel max response) it was 7.38%.
For the molecule `CN(C)C(=O)c1ccc(-c2cncnc2NC2CCNCC2)cc1`, the Potency was > 11.4 µM (inactive) in assay [1], > 46 µM (inactive) in assay [11] and > 46 µM (inactive) in [5]. Moreover, the activity change, negative = inhibition in assay [2] is 7.68% (inactive); in [3], 9.18% (inactive). The activity, negative = inhibition in assay [4] was 15.4% (inactive). In addition, the molecule was classed as inactive in assay [6]. For the same molecule, the Potency entry in assay [7], in assay [12], in assay [13], in assay [14], in assay [15] and in assay [10] was “inactive” each time.
Take `CC(C)NC(=O)N1CCCC2(CCN(S(=O)(=O)c3ccccc3)CC2)C1`: the Potency is > 11.4 µM (inactive) in assay [1], > 46 µM (inactive) in assay [5], 7.94 µM (active) in assay [8] and 316 nM (active) in [18]. Besides, the activity change, negative = inhibition in assay [2] was -4.26% (inactive); in assay [3], -5.06% (inactive). Besides, the Potency entry in assay [16], in assay [7], in assay [17] and in [10] was “inactive” each time. In addition, in assay [4], the activity, negative = inhibition is -5.18% (inactive). Also, the molecule was classed as inactive in [6].
`CNc1ccnc(-c2ccccc2CN(C)C)n1`: the Potency is > 11.4 µM (inactive) in [1]; 12.6 µM (active) in [16]; > 46 µM (inactive) in [11]; > 46 µM (inactive) in assay [5]; 39.8 nM (active) in assay [18]. Also, the activity change, negative = inhibition is -3.79% (inactive) in assay [2] and -12.6% (inactive) in [3]. Further, the activity, negative = inhibition in [4] was -6.7% (inactive). Further, the call in assay [6], in assay [19] and in assay [20] was inactive. In addition, the Potency entry in assay [7], in assay [15] and in assay [10] was “inactive” in each case.
